This note sets out measurements from PubChem BioAssay.

Each structure is given as a SMILES string. Active and inactive are the calls of the source. Unless noted, how the calls were made is not given here.

Assay [1] deals with XIP peptide (Xip251-270) binding. The experiment in a line: small-molecule binders of XIP peptide, primary screen, biochemical, small-molecule microarray, fluorescence 635/667 nm, 0.1 µg/mL protein (AID 1182). Conditions: fluorescent protein binding, 635 nm, higher = more signal, called active from +8 up or from −8 down.
The next assay concerns XIP peptide (Xip251-270). The experiment in a line: small-molecule binders of XIP peptide, primary screen, biochemical, small-molecule microarray, fluorescence 635/667 nm, 0.5 µg/mL protein (AID 1183). Conditions: small-molecule microarray binding, fluorescence 635 nm; higher = more signal.
The nature of assay [2]: Plasmodium falciparum growth inhibition, primary screen, strain 3D7, DAPI fluorescence, 100 nL (AID 1184).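 Further: parasites grown inside human red blood cells in medium with human serum.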 As to conditions: P. falciparum 3D7 growth, 3 d, higher = more signal.
The target in assay [3] is Homeobox protein Hox-A13 (Mus musculus) (UniProt Q62424). The experiment in a line: inhibitors of HoxA13-DNA binding, primary screen, biochemical, fluorescence polarization, labeled oligonucleotide (AID 1185). As to conditions: 15 min, higher = more signal, called active from +8 up or from −8 down.
Assay [4] in a line: inhibitors of hydroxyurea-induced Chk1 phosphorylation, primary screen, imaging, HeLa, phospho-Chk1 antibody, percent positive cells (AID 1186). Conditions: hydroxyurea-induced phospho-Chk1 immunofluorescence imaging, higher = more signal.
Assay [5] can be described thus: inhibitors of hydroxyurea-induced Chk1 phosphorylation, primary screen, imaging, HeLa, phospho-Chk1 nuclear intensity (AID 1187). As to conditions: hydroxyurea-induced phospho-Chk1 immunofluorescence imaging, higher = more signal.

Chain of Homeobox protein Hox-A13 (Mus musculus) (Q62424 whole entry, looked up): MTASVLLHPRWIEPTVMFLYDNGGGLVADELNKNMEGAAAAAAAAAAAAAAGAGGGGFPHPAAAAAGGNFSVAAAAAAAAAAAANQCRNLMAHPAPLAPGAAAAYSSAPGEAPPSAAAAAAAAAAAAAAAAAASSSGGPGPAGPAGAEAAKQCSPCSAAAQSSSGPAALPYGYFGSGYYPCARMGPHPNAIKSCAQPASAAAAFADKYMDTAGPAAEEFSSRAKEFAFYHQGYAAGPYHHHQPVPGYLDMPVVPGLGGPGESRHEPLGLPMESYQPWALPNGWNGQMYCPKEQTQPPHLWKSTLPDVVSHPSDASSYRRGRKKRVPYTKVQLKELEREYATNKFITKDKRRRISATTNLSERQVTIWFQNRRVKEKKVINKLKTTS

On to `CN1C(=O)C2C(C1=O)C1C=C(CCCO)C2C(c2ccc(CN3CCCC3)cc2)N1C` (stereo not drawn), for which the composite z-score in assay [1] is 0.413 (inactive); in the assay on XIP peptide (Xip251-270) it was -0.598. The z-score in assay [2] was -1.27; in assay [3] it was -7.16 (inactive); in assay [4] it was -0.0348 (inactive); in assay [5], 0.185 (inactive).
Consider `CCOC(=O)C1=CC[C@H]2C(=O)N(CC)C(=O)[C@@H]12`, for which the composite z-score in assay [1] is 0.223 (inactive); with XIP peptide (Xip251-270), 0.343. Besides, the z-score is -0.239 in assay [2], -2.15 (inactive) in assay [3], 0.379 (inactive) in assay [4] and -0.0238 (inactive) in assay [5].
Turning to `CO[C@H]1O[C@H](CO)[C@@H](OC(=O)Nc2ccc3c(c2)OCO3)[C@H](OC(=O)Nc2ccccc2-c2ccccc2)[C@@H]1OC(=O)Nc1ccccc1-c1ccccc1`, the composite z-score in assay [1] is 1.03 (inactive); with XIP peptide (Xip251-270), 0.561. Further, the z-score in assay [2] is -2.6; in assay [3] it was -2.64 (inactive); in assay [4], -0.313 (inactive); in assay [5] it was -0.199 (inactive).
Take `C#C[C@@H](CC)O[Si](C#Cc1ccc(Oc2ccccc2)cc1)(C(C)C)C(C)C`: the composite z-score was 0.0878 (inactive) in assay [1] and -0.102 with XIP peptide (Xip251-270). Further, the z-score in assay [2] is -0.968; in assay [3], -0.279 (inactive); in assay [4], 0.169 (inactive); in assay [5], -0.0725 (inactive).
Regarding `COCC(=C=CC[C@@H](O)c1ccccc1OCCO)CCO`, the composite z-score was 0.291 (inactive) in assay [1] and 0.0706 with XIP peptide (Xip251-270). Further, the z-score in assay [2] was -0.721; in assay [3] it was -2.37 (inactive); in assay [4] it was -0.595 (inactive); in assay [5] it was -0.534 (inactive).
Consider `CCCNC(=O)[C@@H]1c2ccccc2C(=O)N(Cc2ccccc2Cl)[C@H]1c1ccc(CO)cc1`, for which the results for the composite z-score (in assay [1]; with XIP peptide (Xip251-270)) were -0.101 (inactive) and 0.799, respectively. The z-score in assay [2] was -0.994; in assay [3], -2.59 (inactive); in assay [4], -0.258 (inactive); in assay [5], -0.142 (inactive).
Take `COc1ccc([Si](C)(C)[C@@H]2[C@@H](CCO)O[C@]3(C(=O)N(Cc4ccc(NC(C)=O)cc4)c4ccccc43)[C@H]2C)cc1`: the composite z-score is 0.935 (inactive) in assay [1] and 0.811 with XIP peptide (Xip251-270). In addition, the z-score in assay [2] was -2.92; in assay [3] it was -5.34 (inactive); in assay [4], -0.861 (inactive); in assay [5], -0.16 (inactive).
As for `[N-]=[N+]=NCc1ccccc1C[C@]1(C(=O)NCc2ccccc2)N=C(c2ccc(OCCCO)cc2)O[C@H]1c1ccccc1N=[N+]=[N-]`, the composite z-score in assay [1] was -0.649 (inactive); in the assay on XIP peptide (Xip251-270) it was 0.344. The z-score in assay [2] was -2.52; in assay [3] it was 0.378 (inactive); in assay [4], -0.278 (inactive); in assay [5] it was -0.2 (inactive).
For the molecule `COC(=O)C1=CCC(c2cccc(Cl)c2)O1` (stereo not drawn), the composite z-score is -0.0103 (inactive) in assay [1] and 0.45 in the assay with XIP peptide (Xip251-270). In addition, the z-score in assay [2] was -0.539; in assay [3], -0.451 (inactive); in assay [4], 0.456 (inactive); in assay [5], 0.498 (inactive).
Consider `CC1CC/C=C\[C@H]2OC34C=CCN(Cn5nnc6ccccc65)C(=O)[C@H]3N(CCO)C(=O)[C@@H]4C2C(=O)O1` (stereo partly drawn), for which the composite z-score in assay [1] was 0.711 (inactive); in the assay with XIP peptide (Xip251-270), 0.855. The z-score in assay [2] is -0.611; in assay [3], -5.38 (inactive); in assay [4], -0.384 (inactive); in assay [5], -0.173 (inactive).
In the case of `CCOC(=O)C[C@H]1[C@H](OC(=O)c2cc3ccccc3oc2=O)[C@@H](NC(=O)c2ccc3ccccc3n2)c2cc(OCCCO)ccc2N1C(=O)c1ccccc1`, the composite z-score in assay [1] was 0.26 (inactive); in the assay with XIP peptide (Xip251-270), -0.224. Moreover, the z-score in assay [2] is -2.07; in assay [3] it was -0.763 (inactive); in assay [4] it was 0.22 (inactive); in assay [5] it was 0.249 (inactive).
With `O=C(CS)NCCCCCNC(=O)[C@@H]1C[C@@H]2C(=O)N[C@@H](Cc3ccccc3)C(=O)N2[C@@H]1c1ccc(O)cc1`, the values for the composite z-score (in assay [1]; in the assay on XIP peptide (Xip251-270)) were 0.508 (inactive) and 0.562, respectively. The z-score in assay [2] is -0.14; in assay [3], -2.5 (inactive); in assay [4] it was 0.83 (inactive); in assay [5], 0.886 (inactive).
As for `CC(C)[Si]1(C(C)C)O[C@@H](c2ccccc2)c2cc(C3CC3)nc(-c3ccccc3)c21`, the composite z-score was -0.431 (inactive) in assay [1] and 0.555 in the assay on XIP peptide (Xip251-270). Besides, the z-score is 0.0193 in assay [2], -1.21 (inactive) in assay [3], -0.652 (inactive) in assay [4] and -0.694 (inactive) in assay [5].
`COc1ccc(CCNC(=O)[C@@H]2c3ccccc3C(=O)N(c3ccc(C)cn3)[C@H]2c2ccc(CO)cc2)cc1`: the composite z-score in assay [1] was -1.02 (inactive); with XIP peptide (Xip251-270), 0.843. The z-score is -0.183 in assay [2], -1.78 (inactive) in assay [3], 0.274 (inactive) in assay [4] and 0.259 (inactive) in assay [5].
`CC(C)C[C@@H]1NC(=O)[C@H]2C[C@@H](C(=O)O)[C@@H](c3ccc(O)cc3)N2C1=O`: the composite z-score was 0.0473 (inactive) in assay [1] and 0.86 with XIP peptide (Xip251-270). For the same molecule, the z-score in assay [2] was -0.251; in assay [3], -2.19 (inactive); in assay [4], -0.523 (inactive); in assay [5], -0.332 (inactive).
Consider `CC1CC/C=C\[C@H]2OC34C=CCN(C(C)C)C(=O)[C@H]3N(CCCO)C(=O)[C@@H]4C2C(=O)O1` (stereo partly drawn), for which the composite z-score in assay [1] is 0.94 (inactive); in the assay on XIP peptide (Xip251-270), -0.835. Besides, the z-score is -0.0943 in assay [2], -2.96 (inactive) in assay [3], -0.471 (inactive) in assay [4] and -0.415 (inactive) in assay [5].
With `C/C=C\[C@@H](NCc1ccccc1Br)[C@@H](O)Cc1ccccc1`, the composite z-score is -0.0971 (inactive) in assay [1] and 0.0819 in the assay on XIP peptide (Xip251-270). In addition, the z-score in assay [2] is -1.64; in assay [3], -1.47 (inactive); in assay [4] it was 0.0731 (inactive); in assay [5], 0.35 (inactive).
`CN1C(=O)C2C=CC(C(O)c3ccc(I)cc3)N(NC(=O)OC(C)(C)C)C2C1=O` (stereo not drawn): the composite z-score in assay [1] was 0.0031 (inactive); with XIP peptide (Xip251-270), 0.575. Besides, the z-score was -0.711 in assay [2], -2.75 (inactive) in assay [3], 0.256 (inactive) in assay [4] and 0.078 (inactive) in assay [5].
